This note sets out measurements from PubChem BioAssay.

Molecules are shown by their SMILES. Where “and” joins values, the source holds several entries; their conditions need not be identical. Equal values may be shown once. Values without a mark were called inactive. For part of these data: Potency and affinity values are given separately. Calls of active or inactive are those of the source. Unless noted, how the calls were made is not given here.

The nature of experiment [1]: antimalarial activity against Dd2 strain (AID 2302;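 active means growth inhibition above 50% at the single 2 µM test dose, taken to imply half-maximal potency below 2 µM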;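 further: 0% = DMSO untreated growth and 100% = chloroquine plus artemisinin killed control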). The conditions noted are these: P. falciparum Dd2 in RBCs, LDH growth readout, 72 h; at 2 µM; hits give high values.
Experiment [2] is described as follows: human hepatoma cell viability loss – ATP luminescence, cytotoxicity control for P. falciparum antimalarial project, primary screen (AID 2303;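 active means inhibition above 50%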;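 further: 0% = DMSO wells and 100% = digitonin-killed cells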). The conditions noted are these: HepG2 viability, 24-48 h, at 10 µM, hits give high values.
The target in experiment [3] is L-lactate dehydrogenase (Plasmodium falciparum (isolate CDC / Honduras)) (UniProt Q27743). As to the kind of experiment: PfLDH activity inhibition – cell lysate, 3D7 strain, counter-screen for P. falciparum growth inhibition project (AID 2304).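 Further: 0% = vehicle and 100% = reference inhibitor.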 The conditions noted are these: P. falciparum 3D7 crude extract, LDH APAD/NBT absorbance; at 2 µM; hits give high values.
Chain of L-lactate dehydrogenase (Plasmodium falciparum (isolate CDC / Honduras)) (Q27743 whole entry, looked up): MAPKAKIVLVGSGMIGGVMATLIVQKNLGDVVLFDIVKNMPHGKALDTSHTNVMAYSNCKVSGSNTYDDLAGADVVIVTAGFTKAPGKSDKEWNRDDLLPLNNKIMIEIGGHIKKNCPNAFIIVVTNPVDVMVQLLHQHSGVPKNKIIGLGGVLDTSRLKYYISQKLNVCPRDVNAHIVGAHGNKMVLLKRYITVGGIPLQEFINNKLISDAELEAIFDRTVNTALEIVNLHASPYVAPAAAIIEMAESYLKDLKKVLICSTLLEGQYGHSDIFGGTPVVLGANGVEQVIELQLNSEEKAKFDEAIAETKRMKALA
Experiment [4] in a line: inhibition of 3D7 malaria parasite growth – strain 3D7 (AID 2306).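 Further: 0% = DMSO wells and 100% = chloroquine plus artemisinin control wells.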 The conditions noted are these: P. falciparum 3D7 erythrocytic growth, LDH absorbance, 72 h; at 2 µM; hits give high values.
Experiment [5] addresses Calcium-dependent protein kinase 1 (Plasmodium falciparum (isolate 3D7)) (UniProt P62344). The experiment can be described thus: PfCDPK1 kinase inhibitors, biochemical, TCAMS library (AID 1159585; cut-off not given, nearly all actives have IC50 up to about 0.98 µM;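 further: inhibitors leave more ATP so luminescence rises with inhibition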). The conditions noted are these: recombinant PfCDPK1, Kinase-Glo ATP depletion luminescence. (In general: Kinase-Glo measures the ATP left after a reaction by luminescence.)
Experiment [6] has as its target Plasmodium falciparum protein kinase 6 (PK6, PF3D7_1337100) (UniProt Q8IDW1). As to the kind of experiment: PfPK6 kinase inhibitors, biochemical, TCAMS library (AID 1159586). The conditions noted are these: recombinant PfPK6, Kinase-Glo ATP depletion luminescence.
The target in experiment [7] is Protein kinase 7 (PK7), Plasmodium falciparum 3D7 (PF3D7_0213400) (UniProt Q7YTF7). As to the kind of experiment: inhibition of Plasmodium PK7 catalytic activity – biochemical, TCAMS antimalarial set, Kinase-Glo luminescence (AID 1159587). The conditions noted are these: recombinant PfPK7, Kinase-Glo ATP depletion luminescence.
Chain of Protein kinase 7 (PK7), Plasmodium falciparum 3D7 (PF3D7_0213400) (Q7YTF7 1-343): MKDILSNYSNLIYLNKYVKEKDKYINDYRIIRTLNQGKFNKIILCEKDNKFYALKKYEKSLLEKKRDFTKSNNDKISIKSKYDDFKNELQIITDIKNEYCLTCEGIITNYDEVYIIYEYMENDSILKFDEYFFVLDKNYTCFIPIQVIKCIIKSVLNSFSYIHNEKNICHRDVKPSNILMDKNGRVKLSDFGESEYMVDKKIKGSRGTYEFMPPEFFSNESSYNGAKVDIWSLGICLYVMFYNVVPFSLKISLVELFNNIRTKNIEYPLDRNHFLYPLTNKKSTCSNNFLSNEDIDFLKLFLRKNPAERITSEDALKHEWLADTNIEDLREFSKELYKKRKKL
The target of experiment [8] is Calcium-dependent protein kinase 4 (Plasmodium falciparum (isolate 3D7)) (UniProt Q8IBS5). The experiment can be described thus: PfCDPK4 kinase inhibitors, biochemical, TCAMS library (AID 1159588; cut-off not given, nearly all actives have IC50 up to about 0.91 µM). The conditions noted are these: recombinant PfCDPK4, Kinase-Glo ATP depletion luminescence.
Chain of Calcium-dependent protein kinase 4 (Plasmodium falciparum (isolate 3D7)) (Q8IBS5 whole entry, looked up): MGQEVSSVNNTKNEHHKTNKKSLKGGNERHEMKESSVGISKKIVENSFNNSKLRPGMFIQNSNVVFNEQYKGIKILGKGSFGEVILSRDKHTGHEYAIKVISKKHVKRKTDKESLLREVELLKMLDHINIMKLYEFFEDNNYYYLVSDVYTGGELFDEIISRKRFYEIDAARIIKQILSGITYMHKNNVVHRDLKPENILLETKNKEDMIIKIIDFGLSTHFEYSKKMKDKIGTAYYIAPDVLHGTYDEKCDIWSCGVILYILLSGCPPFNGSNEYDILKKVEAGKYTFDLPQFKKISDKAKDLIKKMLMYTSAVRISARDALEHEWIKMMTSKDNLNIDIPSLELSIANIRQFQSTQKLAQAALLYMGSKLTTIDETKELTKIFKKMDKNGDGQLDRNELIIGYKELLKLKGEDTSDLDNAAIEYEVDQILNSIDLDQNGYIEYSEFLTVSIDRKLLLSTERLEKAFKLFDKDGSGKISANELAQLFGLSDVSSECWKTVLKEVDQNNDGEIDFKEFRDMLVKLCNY

Chain of Plasmodium falciparum protein kinase 6 (PK6, PF3D7_1337100) (Q8IDW1 1-305): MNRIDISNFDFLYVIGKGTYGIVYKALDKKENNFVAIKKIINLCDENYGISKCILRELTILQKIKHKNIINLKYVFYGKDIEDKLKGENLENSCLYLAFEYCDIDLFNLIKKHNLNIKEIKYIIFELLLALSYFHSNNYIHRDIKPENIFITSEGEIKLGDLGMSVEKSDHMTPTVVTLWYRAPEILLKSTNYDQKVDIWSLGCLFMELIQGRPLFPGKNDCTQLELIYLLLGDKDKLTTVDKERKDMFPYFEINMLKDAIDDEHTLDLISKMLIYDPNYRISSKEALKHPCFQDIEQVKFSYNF
Chain of Calcium-dependent protein kinase 1 (Plasmodium falciparum (isolate 3D7)) (P62344 whole entry, looked up): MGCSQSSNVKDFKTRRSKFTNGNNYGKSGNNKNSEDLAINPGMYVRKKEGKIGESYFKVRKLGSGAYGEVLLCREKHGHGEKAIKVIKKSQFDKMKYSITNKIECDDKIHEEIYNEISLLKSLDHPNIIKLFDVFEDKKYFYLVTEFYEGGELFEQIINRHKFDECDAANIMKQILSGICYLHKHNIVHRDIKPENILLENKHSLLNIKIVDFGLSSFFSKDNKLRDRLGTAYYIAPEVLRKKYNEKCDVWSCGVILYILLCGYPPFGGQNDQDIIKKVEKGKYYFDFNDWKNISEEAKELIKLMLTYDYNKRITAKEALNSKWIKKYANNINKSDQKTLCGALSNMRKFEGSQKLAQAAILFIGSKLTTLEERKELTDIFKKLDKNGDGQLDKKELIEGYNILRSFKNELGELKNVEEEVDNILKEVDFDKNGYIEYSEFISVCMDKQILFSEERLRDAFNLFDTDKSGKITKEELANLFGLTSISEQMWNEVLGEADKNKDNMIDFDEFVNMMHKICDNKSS

Consider `Cc1cccc(C(=O)Nc2ccnc(N(C)C3CCN(Cc4cccc(O)c4)CC3)c2)c1`, for which the growth inhibition in experiment [1] was 62% (active); in experiment [4], 89% (active). Moreover, the inhibition was 5% in experiment [2] and -1% in experiment [3]. The result in experiment [5], in experiment [6], in experiment [7] and in experiment [8] was inactive.
Turning to `Cc1[nH]c2cc(F)ccc2c1C1=CCN(CCCCC2(C)C(=O)Nc3c(F)cccc32)CC1` (stereo not drawn), the growth inhibition in experiment [1] is 89% (active); in experiment [4], 96% (active). The inhibition in experiment [2] was 15%; in experiment [3], -7%. For the same molecule, the result in experiment [5], in experiment [6], in experiment [7] and in experiment [8] was inactive.
In the case of `O=C(CSc1ccc(Cl)cc1)NC1CCC(CN2CCC(c3c[nH]c4ccccc34)CC2)CC1` (stereo not drawn), the growth inhibition in experiment [1] was 21%; in experiment [4], 95% (active). The inhibition in experiment [2] is 41%; in experiment [3] it was -3%. The outcome in experiment [5], in experiment [6], in experiment [7] and in experiment [8] was inactive.
In the case of `Cc1[nH]c2cc(Cl)ccc2c1C1=CCN(CCCCC2(C)C(=O)Nc3ccccc32)CC1` (stereo not drawn), the growth inhibition in experiment [1] is 90% (active); in experiment [4], 94% (active). For the same molecule, the results for the inhibition in experiment [2] and in experiment [3] were -3% and 0%, respectively. The result in experiment [5], in experiment [6], in experiment [7] and in experiment [8] was inactive.
On to `COc1cccc(/C=C/C(=O)NC2CCC(CN3CCC(c4c[nH]c5ccccc45)CC3)CC2)c1` (stereo not drawn), for which the growth inhibition is 26% and 38% in experiment [1]; 94% (active) and 100% (active) in experiment [4]. Also, the inhibition in experiment [2] is 19% and 30%; in experiment [3] it was -1% and 6%. Besides, the result in experiment [5], in experiment [6], in experiment [7] and in experiment [8] was inactive.
Consider `COc1ccc(C(=O)[C@H]2C[C@@H]2CN2CC=C(c3c[nH]c4ccccc34)CC2)cc1`, for which the figures for the growth inhibition in experiment [1] and in experiment [4] were 89% (active) and 95% (active), respectively. Further, the inhibition is 12% in experiment [2] and 1% in experiment [3]. Also, the result in experiment [5], in experiment [6], in experiment [7] and in experiment [8] was inactive.
As for `CC(C)CCNC(=O)c1cc(C(=O)c2cc(F)ccc2O)cn(CCC(C)C)c1=O`, the growth inhibition in experiment [1] is 45%; in experiment [4], 100% (active). Also, the inhibition in experiment [2] is 14%; in experiment [3], -1%. For the same molecule, the outcome in experiment [5], in experiment [6], in experiment [7] and in experiment [8] was inactive.
On to `CC1CN=C(Nc2ncc(Cl)cc2Cl)N1` (stereo not drawn), for which the figures for the growth inhibition in experiment [1] and in experiment [4] were 3% and 99% (active), respectively. For the same molecule, the inhibition in experiment [2] is 2%; in experiment [3] it was 7%. Besides, the outcome in experiment [5], in experiment [6], in experiment [7] and in experiment [8] was inactive.
Consider `C=C[C@H]1CN2CC[C@@H]1C[C@H]2[C@H](O)c1cc(-c2ccc(F)cc2)nc2ccc(OC)cc12`, for which the growth inhibition in experiment [1] was 98% (active); in experiment [4] it was 99% (active). The inhibition in experiment [2] is 5%; in experiment [3], -1%. Besides, the result in experiment [5], in experiment [6], in experiment [7] and in experiment [8] was inactive.
For `Oc1ccc(CN2CCN(CCOC(c3ccccc3)c3ccc(Cl)cc3)CC2)cc1Cl` (stereo not drawn), the values for the growth inhibition in experiment [1] and in experiment [4] were 97% (active) and 98% (active), respectively. Further, the inhibition was 11% in experiment [2] and -3% in experiment [3]. The outcome in experiment [5], in experiment [6], in experiment [7] and in experiment [8] was inactive.
For the molecule `O=C(C=Cc1ccc([N+](=O)[O-])cc1)NC1CCC(CN2CCC(c3c[nH]c4ccccc34)CC2)CC1` (stereo not drawn), the growth inhibition in experiment [1] was 61% (active) and 81% (active); in experiment [4], 102% (active) and 101% (active). Also, the inhibition in experiment [2] is 30% and 34%; in experiment [3], -3%. Also, the result in experiment [5], in experiment [6], in experiment [7] and in experiment [8] was inactive.
Consider `CC[C@H]1CN2CC[C@H]1C[C@H]2[C@H](O)c1cc(-c2ccc(Cl)c(Cl)c2)nc2ccc(OC)cc12`, for which the growth inhibition in experiment [1] was 99% (active); in experiment [4], 98% (active). Further, the inhibition in experiment [2] is 17%; in experiment [3] it was 6%. For the same molecule, the outcome in experiment [5], in experiment [6], in experiment [7] and in experiment [8] was inactive.
In the case of `Cc1ccc(CC(C)NC[C@H](O)c2cccc(Cl)c2)cc1` (stereo partly drawn), the growth inhibition is 47% in experiment [1] and 96% (active) in experiment [4]. The results for the inhibition in experiment [2] and in experiment [3] were 15% and -3%, respectively. In addition, the result in experiment [5], in experiment [6], in experiment [7] and in experiment [8] was inactive.
`O=C(NC1CCC(CN2CCC(c3c[nH]c4ccccc34)CC2)CC1)c1cc2ccccc2o1` (stereo not drawn): the growth inhibition in experiment [1] is 14%; in experiment [4] it was 94% (active). Besides, the inhibition was 34% in experiment [2] and 4% in experiment [3]. In addition, the result in experiment [5], in experiment [6], in experiment [7] and in experiment [8] was inactive.
For `O=C(Nc1ccccc1Cl)NC1CCC(CN2CCC(c3c[nH]c4ccccc34)CC2)CC1` (stereo not drawn), the growth inhibition was 31% and 34% in experiment [1]; 98% (active) and 101% (active) in experiment [4]. Moreover, the inhibition in experiment [2] was 32% and 37%; in experiment [3] it was 0% and -2%. For the same molecule, the outcome in experiment [5], in experiment [6], in experiment [7] and in experiment [8] was inactive.
Regarding `CC[C@H]1CN2CC[C@H]1C[C@H]2[C@H](O)c1cc(-c2ccc(F)cc2C)nc2ccc(OC)cc12`, the values for the growth inhibition in experiment [1] and in experiment [4] were 100% (active) and 99% (active), respectively. The inhibition in experiment [2] is -2%; in experiment [3] it was -3%. The outcome in experiment [5], in experiment [6], in experiment [7] and in experiment [8] was inactive.
`CC(=O)Nc1ccc(OCCN(CC(C)(C)C)c2ccc(C#N)c(C(F)(F)F)c2)c(Cl)c1`: the growth inhibition in experiment [1] is 93% (active); in experiment [4], 87% (active). For the same molecule, the inhibition in experiment [2] is -6%; in experiment [3] it was -1%. Also, the outcome in experiment [5], in experiment [6], in experiment [7] and in experiment [8] was inactive.
Consider `COc1cc(C=CC(=O)N2CCC(CN3CCC(c4c[nH]c5ccccc45)CC3)CC2)ccc1O`, for which the values for the growth inhibition in experiment [1] and in experiment [4] were 25% and 82% (active), respectively. The inhibition in experiment [2] is 11%; in experiment [3], -3%. The outcome in experiment [5], in experiment [6], in experiment [7] and in experiment [8] was inactive.
On to `COCCNCc1ccc(-c2ccc(CN(C(=O)NC3CCCCC3)C3CCN(Cc4ccccc4)CC3)cc2)cc1`, for which the growth inhibition in experiment [1] was 84% (active); in experiment [4], 94% (active). The inhibition in experiment [2] is 29%; in experiment [3], -1%. Also, the result in experiment [5], in experiment [6], in experiment [7] and in experiment [8] was inactive.
Consider `COc1ccc(N(c2nc(-c3cc(Cl)ccc3Cl)cs2)C2CCNCC2)cc1`, for which the growth inhibition in experiment [1] was 4%; in experiment [4], 91% (active). Moreover, the inhibition was 17% in experiment [2] and -2% in experiment [3]. The result in experiment [5], in experiment [6], in experiment [7] and in experiment [8] was inactive.
Take `CC(=O)Nc1ccc(CN2CCC(N(C)c3cc(NC(=O)c4cccc(F)c4)ccn3)CC2)cc1`: the growth inhibition is -1% in experiment [1] and 85% (active) in experiment [4]. Besides, the inhibition in experiment [2] is 4%; in experiment [3] it was 2%. For the same molecule, the result in experiment [5], in experiment [6], in experiment [7] and in experiment [8] was inactive.

The term inhibition denotes the relative decrease from the control value, in per cent.
